# Measured potencies and affinities stand elsewhere. Unmarked numbers belong to inactive results. No rule for the calls is given here.
# Assay: CCR5-tropic HIV-1 fusion blockers – cell-based, CCR5-tropic Env, dose response (AID 2279)
# Details: CCR5-tropic HIV-1 Env, reporter read-out; series mostly up to 50 µM; inhibition: at the top concentration
row,SMILES,inhibition
1,O=c1oc2ccccc2c(O)c1C(c1ccc([N+](=O)[O-])cc1)c1c(O)c2ccccc2oc1=O,34.6%
2,O=C1NC(=S)N(c2ccc(F)cc2)C(=O)/C1=C/c1ccco1,12.6%
3,O=C(O)c1cccc2c1NC(c1cccc([N+](=O)[O-])c1)C1CC(Sc3ccccc3[N+](=O)[O-])C(Cl)C21 (stereo not drawn),31.9%
4,NC(=O)Cn1cc(C=C2C(=O)NC(=O)NC2=O)c2ccccc21,0.56%
5,O=C1NC(=S)N(c2ccc(F)cc2)C(=O)/C1=C\c1ccoc1,-13.8%
6,Cc1ccc(N2C(=O)/C(=C/c3ccc(CN(CCC#N)S(C)(=O)=O)o3)C(=O)NC2=S)cc1C,13.2%
7,COc1ccc(N2C(=O)/C(=C/c3ccco3)C(=O)NC2=S)cc1,29.1%
8,COc1ccc(OC)c(N2C(=O)/C(=C/c3ccco3)C(=O)NC2=S)c1,4.55%
